Experimental findings from PubChem BioAssay (Tox21) are described below.

Inconclusive results are not listed. A call without a number means that no potency is given here. Activity calls are given as the source filed them. The call rests on the fitted dose curve; in most records, active means well fitted inhibition curve with a large enough effect in the signal ratio in the repeat runs (not every such curve was filed as active); inconclusive means weak or mixed curves, or effect the other way; inactive means flat fitted curve, though single readings scatter; the % refers to the signal ratio.

This experiment can be described thus: cAMP Responsive Elements (CRE) small molecule antagonists, cell-based qHTS assay (AID 1963591). The note with it: CRE-bla HEK293T, beta-lactamase FRET ratio; series mostly up to 92.4 µM. An excerpt:
U.S. Tox21 Program National Center for Advancing Translational Sciences [NCATS] Division of Preclinical Innovation [DPI] U.S. Environmental Protection Agency [EPA] National Institutes of Environmental Health Sciences [NIEHS] National Toxicology Program [NTP] U.S. Food and Drug Administration [FDA] Tox21 Assay Overview: CREB (cyclic-AMP Responsive Element Binding Protein) is a cellular transcription factor. It binds to certain DNA sequences called cAMP Responsive Elements (CRE) and regulates the transcription of the genes. […] This cell line can be used to find agonists/antagonists of the cyclic AMP signaling pathway. The activation of the report gene under culture conditions can be detected by fluorescence intensity. This cell line has been used to screen the Tox21 10K compound library to […].
Tox21 Assay Protocol Summary: CRE-bla Hek 293T cells were suspended in assay medium (DMEM containing 10% dialyzed FBS, 0.1 mM NEAA, 1 mM sodium pyruvate and 25 mM HEPES) and dispensed at 2,000 cells/4 uL /well into 1536-well black wall/clear bottom plates using a Multidrop Combi (ThermoFisher Scientific, Waltham, MA) dispenser. After the assay plates were incubated at 37 C/5% CO2 for 18 hrs, 23 nL of compounds dissolved in DMSO, positive controls or DMSO only was transferred to the assay plate by a pintool workstation (Kalypsys, San Diego, CA), followed by addition of 1 […] uL of 1.25uM NKH477 (0.25 uM as final concentration) in assay medium using a Flying Reagent Dispenser (Aurora Discovery, San Diego, CA). The plates were incubated at 37 C and 5% CO2 for 3 hrs. Then 1 uL of LiveBLAzer B/G FRET substrate (Invitrogen, Carlsbad, CA) was added to each well using Bioraptr Flying Reagent Dispenser (FRD, Aurora Discovery, San Diego, CA). The plates were incubated at room temperature for 2 h.
Turning to `CCC(=O)OC(C)c1ccccc1` (stereo not given), the Potency result was “inactive”.

As for `C=C(C)C(=O)NCCCN(C)C`, the Potency result was “inactive”.

Turning to `CCCCC(=O)N(C)C`, the Potency result is “inactive”.

For the compound `Nc1ccc(S(=O)(=O)Nc2ccc(Cl)nn2)cc1`, the Potency result is “inactive”.

As for `C[n+]1ccn(CCO)c1`, the Potency result is “inactive”.

Consider `CCOC(C)(C)C`, for which the Potency result was “inactive”.

With `Clc1ccc2c(c1)Nc1ccccc1S2`, the Potency result is “inactive”.

As for `Clc1ccc2c(Cl)ccnc2c1`, the Potency result was “inactive”.

In the case of `CCc1occc(=O)c1O`, the Potency result was “inactive”.

As for `N#CCC(=O)O`, the Potency entry is “inactive”.

Take `CC(=O)C(C)O` (stereo not given): the Potency result is “inactive”.

As for `CN(C)C(=O)Oc1ccc[n+](C)c1`, the Potency entry was “inactive”.

Turning to `OCCN1CCN(CCCN2c3ccccc3C=Cc3ccccc32)CC1`, the Potency entry was “inactive”.

For the compound `[K+]`, the Potency entry is “inactive”.

For `CCOC(=O)n1ccn(C)c1=S`, the Potency entry is “inactive”.

On to `CC(C)CC(C)O` (stereo not given), for which the Potency result was “inactive”.

As for `O=c1oc2c(O)c(O)cc3c(=O)oc4c(O)c(O)cc1c4c23`, the activity change, negative = inhibition is -7.75% [at 18.9 µM] (inactive).

For `CC1CCCC(=O)C1=O` (stereo not given), the Potency result was “inactive”.

`CCSC(=O)N(CC)CC`: the Potency entry is “inactive”.

On to `CCOC(=O)N1CCC(=C2c3ccc(Cl)cc3CCc3cccnc32)CC1`, for which the Potency result is “inactive”.

For the compound `C=CC(=O)OCCCCCCCC`, the Potency entry is “inactive”.

As for `OCC1CCC(CO)CC1` (stereo not given), the Potency entry is “inactive”.

Take `CCCCCCOC(=O)CC`: the Potency result is “inactive”.

Regarding `CC1CCc2nccnc21` (stereo not given), the Potency entry is “inactive”.

For `Clc1nc2ccccc2s1`, the Potency result was “inactive”.

For the compound `CCCCC(CC)CCC(CC(C)C)OS(=O)(=O)O` (stereo not given), the Potency result was “inactive”.

As to `CCCCCCC1(C)CCC(=O)O1` (stereo not given), the Potency entry was “inactive”.

Regarding `CCN1CCc2nc(N)oc2CC1`, the Potency entry was “inactive”.

As for `O=C1CC2CC1C1CCCC21` (stereo not given), the Potency entry was “inactive”.

In the case of `C[C@@H](O)[C@H]1C(=O)N2C(C(=O)O)=C([C@H]3CCCO3)S[C@H]12`, the Potency entry was “inactive”.

In the case of `CCN(CCO)c1cccc(C)c1`, the Potency result is “inactive”.

`C=CCOCC(O)CO` (stereo not given): the Potency result is “inactive”.

As for `O=C(C(=O)c1ccccc1)c1ccccc1`, the Potency result is “inactive”.

In the case of `CC(=O)O[C@@H]1C[C@@H]2CC[C@@]1(C)C2(C)C`, the Potency entry is “inactive”.

In the case of `CCCC(C)C(O)CC` (stereo not given), the Potency entry is “inactive”.

With `O=Cc1cccc([N+](=O)[O-])c1`, the Potency result was “inactive”.

As for `CCCCCCCCCC/C=C/C#N`, the Potency result was “inactive”.

Take `CC(C)c1cc2c(cc1S(=O)(=O)O)[C@@]1(C)CCC[C@@](C)(C(=O)O)[C@@H]1CC2`: the Potency result was “inactive”.

Regarding `COC(=O)N[C@H](C(=O)N[C@@H](Cc1ccccc1)[C@@H](O)CN(Cc1ccc(-c2ccccn2)cc1)NC(=O)[C@@H](NC(=O)OC)C(C)(C)C)C(C)(C)C`, the Potency result was “inactive”.

`C=CCCCCCCCCCCC`: the activity change, negative = inhibition is -0.765% [at 8.39 µM] (inactive).
